# BH1578 lux ind: inducers of Vibrio cholerae quorum light production without autoinducers; V. cholerae BH1578 lux reporter, luminescence, 6 h; activation, % at 18.7 µM; 350,000 tested, 0.16% active; AID 588436; in the data active = activation mostly above about 9.7%, no sharp cut-off
# GDH-TPI counter-1: counter-screen for M. tuberculosis FBA inhibitors: GDH-TPI coupled enzymes | GDH-TPI coupled enzyme counterscreen, NADH absorbance | inhibition, % at 4.8 µM | 360,000 tested, 1.2% active; in the data active = inhibition above about 30%;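 note: 0% = DMSO wells and 100% = wells lacking the enzyme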
# RecA intein inh: Mtb RecA intein splicing inhibition; cell-free RecA intein splicing, fluorescence; inhibition, % (concentration not given with the values); 290,000 tested, 0.75% active; AID 2221; in the data active = inhibition above about 30%;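 note: 0% = vehicle wells and 100% = reference inhibitor control wells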
# UGM FP inh: inhibitors of M. tuberculosis UDP-galactopyranose mutase. P9WIQ1. purified UGM, fluorescence polarization probe displacement. inhibition, % at 10 µM. 320,000 tested, 0.06% active. AID 504406; in the data active = inhibition above about 10%, passing the limit was not always enough
# Mtb FBA inh: Mtb fructose-bisphosphate aldolase inhibition | inhibition, % at 1 µM | AID 588726 | 360,000 tested, 2.3% active | purified M. tuberculosis FBA, fluorescence read-out;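 note: 0% = vehicle and 100% = reference inhibitor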
# Rv3671c protease: Rv3671c (M. tuberculosis) protease inhibition; inhibition, % at 5.96 µM; 320,000 tested, 0.048% active; AID 2606; in the data active = inhibition above about 38%;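 note: extracellular domain of Rv3671c used as enzyme; 0% = enzyme with DMSO and 100% = no enzyme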
# Target sequence (P9WHR9 whole entry, looked up, the tested form may be a part): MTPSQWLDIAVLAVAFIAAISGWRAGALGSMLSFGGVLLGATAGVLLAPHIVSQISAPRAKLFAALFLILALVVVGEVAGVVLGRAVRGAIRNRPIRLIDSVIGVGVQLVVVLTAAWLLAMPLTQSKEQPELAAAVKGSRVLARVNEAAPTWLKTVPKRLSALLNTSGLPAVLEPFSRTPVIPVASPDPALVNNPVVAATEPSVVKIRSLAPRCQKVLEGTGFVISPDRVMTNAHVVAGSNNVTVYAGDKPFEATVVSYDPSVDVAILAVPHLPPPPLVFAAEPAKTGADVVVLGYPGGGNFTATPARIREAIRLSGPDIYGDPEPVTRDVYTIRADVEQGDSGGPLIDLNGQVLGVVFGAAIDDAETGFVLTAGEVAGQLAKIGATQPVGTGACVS
# Mtb FBA confirm: Mtb FBA inhibition, confirmed; purified M. tuberculosis FBA, fluorescence read-out; inhibition, % at 1 µM; 5,600 tested, 78% active; shares compounds with Mtb FBA inh;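 note: 0% = vehicle wells and 100% = reference inhibitor wells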
# GDH-TPI counter-2: inhibits GDH-TPI coupling enzymes, flagging Mtb FBA hits | shares compounds with Mtb FBA inh | GDH-TPI coupled enzyme counterscreen, fluorescence | inhibition, % at 1 µM | 5,600 tested, 81% active | AID 652141; in the data active = inhibition above about 10%
# GDH-TPI DR: GDH-TPI dose response counter-screen for Mtb FBA. IC50, µM. AID 652145. 170 tested, 79% active. shares compounds with Mtb FBA inh. GDH-TPI coupled enzyme assay, fluorescence, artifact counterscreen; call rule not given here
# Starred values were filed as active, the others as inactive; i = inactive; · = no result shown; + = active, no number. Sampled rows, rich in hits. Any-hit rate of the full collection: about 4.1%. Cut-off read from the data, not from the text of the source, unless noted: active = inhibition above about 27%; inactive = the rest.
SMILES,BH1578 lux ind,GDH-TPI counter-1,RecA intein inh,UGM FP inh,Mtb FBA inh,Rv3671c protease,Mtb FBA confirm,GDH-TPI counter-2,others
COc1cccc(/C=C2\SC(N3CCC(C)CC3)=NC2=O)c1OC,i,20,1,0,3,-1,·,·,
O=C(NNC(=O)c1ccc2ccccc2c1O)Nc1ccc(F)cc1,-1,9,-3,1,37*,-3,+,174*,
c1ccc(-c2nc3nc4ccccc4nc3n2CC2CCCO2)cc1 (stereo unspecified),0,34*,2,-1,84*,2,96*,72*,
CC(/C=C/c1ccc(O)cc1)=N/O,-1,12,-5,-1,67*,1,-3,-3,
CCN(CC)CCNC(=O)c1cc2c(=O)n(CC)c3ccccc3c2s1,0,24,1,-4,72*,-4,42*,36*,
O=c1c(-c2ccccc2)coc2c(CN3CCCCC3)c(O)ccc12,-1,36*,-3,0,106*,0,90*,88*,
COc1ccc(CCNc2cc(C)nc3c(-c4ccc(Cl)cc4)cnn23)cc1OC,i,5,10,-2,34*,4,42*,34*,
CC1=CC(c2ccccc2)n2nc(N3C(=O)CCC3=O)nc2N1 (stereo unspecified),i,3,-17,4,104*,-5,74*,41*,
O=C(NC1CCN(C(=O)NCc2ccccc2)CC1)c1ccccc1,0,-2,0,-5,-5,3,·,·,
COc1cc(/C=N/NC(=O)c2cc(-c3ccccc3)nc3ccccc23)cc(OC)c1O,0,23,-1,0,-4,0,·,·,
COc1ccc2[nH]c(=O)c(CN(C(=O)c3cccnc3)c3ccc(C)c(C)c3)cc2c1,0,12,-3,0,11,3,·,·,
COc1ccc(C(=O)NCCNc2nc3c(C)cccc3cc2C#N)cc1,0,4,-7,0,20,-10,·,·,
CS(=O)(=O)c1ccc2nc(NC(=O)c3ccc(NS(=O)(=O)c4ccc(F)c(F)c4)cc3)sc2c1,i,60*,-3,0,71*,-89,79*,82*,
Cc1c(N=Cc2c(O)n(Cc3ccccc3)c(=O)[nH]c2=O)c(=O)n(-c2ccccc2)n1C,0,17,·,-1,-3,1,·,·,
CCN(CC)CCNC(=O)c1cn(CC)c2ccc(S(=O)(=O)N3CCc4ccccc4C3)cc2c1=O,i,3,-3,0,3,-1,·,·,
CCc1nc(N2CCOCC2)c(C#N)c2c1CCCC2,i,2,4,1,38*,-14,+,+,
CN(Cc1c(F)cccc1Cl)C(=O)c1ccc2ccccc2n1,-2,10,1,4,-2,6,·,·,
Cc1oc(-c2cccs2)nc1CSCC(=O)N1CCC2(CC1)OCCO2,i,-6,·,2,28*,2,164*,144*,
COCCCn1c(C(=O)NCCC2=CCCCC2)cc2c(=O)n3cccc(C)c3nc21,i,0,-3,1,6,3,·,·,
Cc1cc(NCCO)c2cc(O)ccc2n1,-4,15,-57,-1,90*,5,105*,127*,
CC1(C)CC(=O)C2=C(C1)NC(Nc1nc3ccccc3o1)=NC21CCCC1,i,5,0,-3,-5,7,·,·,
Cc1cc(C)c2nc(-c3cccnc3)cc(C(=O)NC(C)c3cnn(C)c3C)c2c1 (stereo unspecified),i,6,0,2,40*,9,+,169*,
O=C(c1cccc(Cl)c1)N1CCN(S(=O)(=O)c2ccc(Cl)s2)CC1,i,-6,·,-1,-3,-11,·,·,
CN(C)CCN(Cc1cc2cc3c(cc2[nH]c1=O)OCO3)C(=S)NCc1ccco1,0,25,3,1,32*,3,77*,52*,
CCOC(=O)C1CCN(c2nc(C)cc(C)c2C#N)CC1,-1,0,-1,-1,28*,5,170*,124*,
O=c1c(-c2ccc3c(c2)OCCO3)coc2c(CN3CCOCC3)c(O)ccc12,-5,8,0,0,14,-3,·,·,
CCc1cc(=O)oc2cc(C)cc(OC(C)C(=O)NC3CCN(Cc4ccccc4)CC3)c12 (stereo unspecified),0,1,1,0,51*,-6,14,0,GDH-TPI DR=3*
CCc1ccc2oc(=O)cc(CN3CCN(Cc4ccccc4)CC3)c2c1,i,6,0,0,1,-10,·,·,

# High-throughput results from PubChem BioAssay.
